{"source": "PubChem BioAssay (NCI)", "note": "About 83,000 compounds went through this panel and 20% of them were active in at least one assay; those are over-represented in the sample as a whole.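 The test compound was applied at a single concentration to cells in 96-well plates for 48 hours, and percent growth was recorded.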 Activity calls are given as the source filed them. How the source made its calls: active means growth percent below 10; inactive means the rest."}
{"tested_on": "HOP-62 NSCLC", "assay": "NCI-60 one-dose screen, 48 h (100 = growth as untreated, 0 = no growth, -100 = all killed)", "conditions": "10 µM"}
{"smiles": "COc1ccc2c(c1)CC=C1[C@@H]2CC[C@]2(C)C(=O)/C(=N/O)C[C@@H]12", "growth": "88.5% (inactive)"}
{"smiles": "CC(C)(C)OC(=O)CN1CCc2c(sc3ncnc(N/N=C/c4ccccc4Br)c23)C1", "growth": "89% (inactive)"}
{"smiles": "COc1cc(/C=C/c2cc(/C=C/c3ccc(O)c(OC)c3)n(C(=O)Nc3ccccc3Cl)n2)ccc1O", "growth": "8.39% (active)"}
{"smiles": "O=C(CSc1nnc(-c2ccc(Cl)cc2)o1)Nc1ccc(C(=O)/C=C/c2ccc(Cl)cc2)cc1", "growth": "95.8% (inactive)"}
{"smiles": "Nc1nc(Cn2c(-c3nonc3N)nc3ccccc32)nc(N2CCCCC2)n1", "growth": "91.7% (inactive)"}
{"smiles": "CC(C)N(CCOc1ccc(-c2nc3sccn3c2-c2ccnc(S(C)(=O)=O)n2)cc1)C(C)C", "growth": "85.2% (inactive)"}
{"smiles": "O=C1CSC(=S)N1/N=C/c1ccc(Cl)s1", "growth": "95.4% (inactive)"}
{"smiles": "CCN(CC)CCOC(=O)c1cc(OCc2ccccc2)c(OCc2ccccc2)c(OCc2ccccc2)c1", "growth": "62.4% (inactive)"}
{"smiles": "CNC(=O)c1cc(Oc2ccc3c(c2)sc2nc(-c4ccc(N)cc4)cn23)ccn1", "growth": "46.8% (inactive)"}
{"smiles": "COc1ccc(-c2cc(-c3ccc(Cl)cc3)nc(SCCCCCCC(=O)NO)n2)cc1OC", "growth": "62.4% (inactive)"}
{"smiles": "O=C(O)COc1c(Cl)cc([N+](=O)[O-])cc1Cl", "growth": "88.8% (inactive)"}
{"smiles": "COC(=O)C1(O)NC(=C(C#N)C#N)C(C#N)=C1C(=O)c1ccc(OC)c(OC)c1", "note": "(stereo unspecified)", "growth": "96.1% (inactive)"}
{"smiles": "COc1ccc(C2=Cn3c(CCC(=O)c4nc5ccccc5[nH]4)nnc3SC2)cc1", "growth": "93.7% (inactive)"}
{"smiles": "COc1cc2cc(Oc3ccc(NC(=O)c4cc(C(F)(F)F)cc(C(F)(F)F)c4)cc3)c(C)nc2cc1OC", "growth": "84.7% (inactive)"}
{"smiles": "Oc1ccc(/C=N/N=C2c3ccccc3-c3ccccc32)c(O)c1", "growth": "82.3% (inactive)"}
{"smiles": "COc1cccc(C2C(C#N)=C(N)Oc3cc(N)ccc32)c1", "note": "(stereo unspecified)", "growth": "45.4% (inactive)"}
{"smiles": "COc1ccc(C(c2ccc(OCCN(C)C)cc2)c2cc3ccccc3c3ccccc23)cc1", "note": "(stereo unspecified)", "growth": "92.5% (inactive)"}
{"smiles": "Clc1nc2ccc(Br)cc2cc1-c1nc2ccccc2[nH]1", "growth": "81.3% (inactive)"}
{"smiles": "Cc1cccc(N=Cc2ccccc2O)c1C", "growth": "103% (inactive)"}
{"smiles": "CC(C)c1ccc(C(C)C(=O)N(CC2=C(C(C)c3ccccn3)c3ccccc3C2)C(C)C)cc1", "note": "(stereo unspecified)", "growth": "59.2% (inactive)"}
{"smiles": "CC(=O)N[C@H](C(=O)N[C@@H](CCCNC(=N)N)C(=O)N[C@@H](CCCCN)C(=O)N[C@@H](CCCNC(=N)N)C(=O)NC(C(=O)N[C@@H](CC(C)C)C(=O)N[C@@H](CCCNC(=N)N)C(=O)N[C@@]1(C)CCC/C=C\\CCC[C@@](C)(C(=O)N[C@@H](CCCNC(=N)N)C(=O)N[C@@H](CCC(=O)O)C(=O)N[C@@H](CC(C)C)C(=O)N[C@H](C(=O)N[C@@H](CCC(=O)O)C(N)=O)C(C)C)NC(=O)[C@H](CCC(N)=O)NC(=O)[C@H](CC(C)C)NC(=O)[C@H](CC(C)C)NC1=O)[C@@H](C)O)C(C)C", "note": "(stereo partly specified)", "growth": "-43.1% (active)"}
{"smiles": "COc1cc2c(cc1NC(=O)C(Cl)Cl)-c1ccc(NC(=O)C(Cl)Cl)cc1C2", "growth": "-58.3% (active)"}
{"smiles": "CC1OC2CC(=O)OC2C2=C1C(=O)c1c(O)c3c(c(O)c1C2=O)C1CC(O)C3(O)C(C)O1", "note": "(stereo unspecified)", "growth": "-49.5% (active)"}
{"smiles": "COc1cc(-c2csc(NC(=O)Nc3ccc(Cl)c(C(F)(F)F)c3)n2)cc(OC)c1OC", "growth": "-23.8% (active)"}
{"smiles": "COc1cc2cc(Oc3ccc(NC(=O)Nc4ccc(C(F)(F)F)cc4)cc3)c(C)nc2cc1OC", "growth": "18.8% (inactive)"}
{"smiles": "COc1ccc(/C=C/C(=O)C(=O)/C=C/c2ccc(OC)c(OC)c2)cc1OC", "growth": "93.2% (inactive)"}
{"tested_on": "NCI-H460 lung", "assay": "NCI-60 one-dose screen, 48 h (100 = growth as untreated, 0 = no growth, -100 = all killed)", "conditions": "10 µM"}
{"smiles": "C[n+]1c2ccccc2nc2ccccc21", "growth": "17.3% (inactive)"}
{"smiles": "C=CCn1c(SCC(=O)Nc2ccc(C(=O)/C=C/c3ccc(OC)cc3)cc2)nnc1-c1ccc(OC)c(OC)c1", "growth": "91.7% (inactive)"}
{"smiles": "Cc1n[nH]c(C)c1N=Nc1cccc2c1C(=O)c1ccccc1C2=O", "growth": "96.5% (inactive)"}
{"smiles": "CC[C@H]1OC(=O)[C@H](C)[C@@H](O[C@H]2C[C@@](C)(OC)[C@@H](O)[C@H](C)O2)[C@H](C)[C@@H](O[C@@H]2O[C@H](C)C[C@H](N(C)C)[C@H]2O)[C@](C)(OC)C/C(C)=C2/O[C@@]1(C)C=C2C", "growth": "-49.6% (active)"}
{"smiles": "CCOC(=O)CN(c1sc(C)c(C)c1C(=O)OCC)S(=O)(=O)c1ccc(C)cc1", "growth": "98% (inactive)"}
{"smiles": "Cc1noc(C)c1CSc1ccccc1C(=O)N1CCN(c2cccc(C(F)(F)F)c2)CC1", "growth": "84.2% (inactive)"}
{"smiles": "O=C(CCCSc1nc(-c2ccccc2)cc(-c2ccc(Cl)cc2)n1)NO", "growth": "-9.81% (active)"}
{"smiles": "O=C(Nc1ccc(F)cc1)c1cc2ccccc2cc1O", "growth": "80.5% (inactive)"}
{"smiles": "COc1ccc(-c2cc(-c3ccccc3)nc(SCCCCCCC(=O)NO)n2)cc1", "growth": "36% (inactive)"}
{"smiles": "COc1cc2c(cc1NC(=O)C(F)(F)F)-c1ccc(NC(=O)C(F)(F)F)cc1C2", "growth": "97.8% (inactive)"}
{"smiles": "S=C(NCc1ccccc1)NCc1ccccc1", "growth": "103% (inactive)"}
{"smiles": "NNC(=O)Oc1c(Cl)cc(Cl)cc1[N+](=O)[O-]", "growth": "110% (inactive)"}
{"smiles": "Cc1c(Cl)cccc1NC(=O)CN1CCOCC1", "growth": "100% (inactive)"}
{"smiles": "O=C1c2ccccc2C(=O)N1CCCCNc1ccccc1", "growth": "89.3% (inactive)"}
{"smiles": "COc1ccc2c(c1)CC=C1[C@@H]2CC[C@]2(C)C(=O)/C(=N/O)C[C@@H]12", "growth": "101% (inactive)"}
{"smiles": "CC(C)(C)OC(=O)CN1CCc2c(sc3ncnc(N/N=C/c4ccccc4Br)c23)C1", "growth": "70.9% (inactive)"}
{"smiles": "COc1cc(/C=C/c2cc(/C=C/c3ccc(O)c(OC)c3)n(C(=O)Nc3ccccc3Cl)n2)ccc1O", "growth": "7.39% (active)"}
{"smiles": "O=C(CSc1nnc(-c2ccc(Cl)cc2)o1)Nc1ccc(C(=O)/C=C/c2ccc(Cl)cc2)cc1", "growth": "98.2% (inactive)"}
{"smiles": "Nc1nc(Cn2c(-c3nonc3N)nc3ccccc32)nc(N2CCCCC2)n1", "growth": "99.4% (inactive)"}
{"smiles": "CC(C)N(CCOc1ccc(-c2nc3sccn3c2-c2ccnc(S(C)(=O)=O)n2)cc1)C(C)C", "growth": "102% (inactive)"}
{"smiles": "O=C1CSC(=S)N1/N=C/c1ccc(Cl)s1", "growth": "107% (inactive)"}
{"smiles": "CCN(CC)CCOC(=O)c1cc(OCc2ccccc2)c(OCc2ccccc2)c(OCc2ccccc2)c1", "growth": "12.4% (inactive)"}
{"smiles": "CNC(=O)c1cc(Oc2ccc3c(c2)sc2nc(-c4ccc(N)cc4)cn23)ccn1", "growth": "10.1% (inactive)"}
{"smiles": "COc1ccc(-c2cc(-c3ccc(Cl)cc3)nc(SCCCCCCC(=O)NO)n2)cc1OC", "growth": "19.7% (inactive)"}
{"smiles": "O=C(O)COc1c(Cl)cc([N+](=O)[O-])cc1Cl", "growth": "109% (inactive)"}
{"smiles": "COC(=O)C1(O)NC(=C(C#N)C#N)C(C#N)=C1C(=O)c1ccc(OC)c(OC)c1", "note": "(stereo unspecified)", "growth": "100% (inactive)"}
{"smiles": "COc1ccc(C2=Cn3c(CCC(=O)c4nc5ccccc5[nH]4)nnc3SC2)cc1", "growth": "101% (inactive)"}
{"smiles": "COc1cc2cc(Oc3ccc(NC(=O)c4cc(C(F)(F)F)cc(C(F)(F)F)c4)cc3)c(C)nc2cc1OC", "growth": "26.9% (inactive)"}
{"smiles": "Oc1ccc(/C=N/N=C2c3ccccc3-c3ccccc32)c(O)c1", "growth": "83.2% (inactive)"}
{"smiles": "COc1cccc(C2C(C#N)=C(N)Oc3cc(N)ccc32)c1", "note": "(stereo unspecified)", "growth": "11.9% (inactive)"}
{"smiles": "COc1ccc(C(c2ccc(OCCN(C)C)cc2)c2cc3ccccc3c3ccccc23)cc1", "note": "(stereo unspecified)", "growth": "-28.6% (active)"}
{"smiles": "Clc1nc2ccc(Br)cc2cc1-c1nc2ccccc2[nH]1", "growth": "73.2% (inactive)"}
{"smiles": "Cc1cccc(N=Cc2ccccc2O)c1C", "growth": "114% (inactive)"}
{"smiles": "CC(C)c1ccc(C(C)C(=O)N(CC2=C(C(C)c3ccccn3)c3ccccc3C2)C(C)C)cc1", "note": "(stereo unspecified)", "growth": "23.1% (inactive)"}
{"smiles": "CC(=O)N[C@H](C(=O)N[C@@H](CCCNC(=N)N)C(=O)N[C@@H](CCCCN)C(=O)N[C@@H](CCCNC(=N)N)C(=O)NC(C(=O)N[C@@H](CC(C)C)C(=O)N[C@@H](CCCNC(=N)N)C(=O)N[C@@]1(C)CCC/C=C\\CCC[C@@](C)(C(=O)N[C@@H](CCCNC(=N)N)C(=O)N[C@@H](CCC(=O)O)C(=O)N[C@@H](CC(C)C)C(=O)N[C@H](C(=O)N[C@@H](CCC(=O)O)C(N)=O)C(C)C)NC(=O)[C@H](CCC(N)=O)NC(=O)[C@H](CC(C)C)NC(=O)[C@H](CC(C)C)NC1=O)[C@@H](C)O)C(C)C", "note": "(stereo partly specified)", "growth": "-63.6% (active)"}
{"smiles": "COc1cc2c(cc1NC(=O)C(Cl)Cl)-c1ccc(NC(=O)C(Cl)Cl)cc1C2", "growth": "-51.6% (active)"}
{"smiles": "CC1OC2CC(=O)OC2C2=C1C(=O)c1c(O)c3c(c(O)c1C2=O)C1CC(O)C3(O)C(C)O1", "note": "(stereo unspecified)", "growth": "2.35% (active)"}
{"smiles": "COc1cc(-c2csc(NC(=O)Nc3ccc(Cl)c(C(F)(F)F)c3)n2)cc(OC)c1OC", "growth": "2.24% (active)"}
{"smiles": "COc1cc2cc(Oc3ccc(NC(=O)Nc4ccc(C(F)(F)F)cc4)cc3)c(C)nc2cc1OC", "growth": "42.8% (inactive)"}
{"smiles": "COc1ccc(/C=C/C(=O)C(=O)/C=C/c2ccc(OC)c(OC)c2)cc1OC", "growth": "51.7% (inactive)"}
